# Inconclusive results are not listed. A number with no mark means an inactive call. The call rests on the fitted dose curve; in most records, active means well fitted inhibition curve with a large enough effect; inconclusive means small, poorly fitted or top-dose-only effect; inactive means flat fitted curve, though single readings scatter. Where a SMILES comes first, the peptide text is derived from it.
# Biological target: Calcium and integrin-binding protein 1 (Homo sapiens) (UniProt Q99828)
# Assay: Primary qHTS for Identification of Calcium Integrin Binding Protein 1 (CIB1) Competitor (AID 1508620);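 further: GST tagged CIB1 binding a fluorescein labelled alphaIIb integrin peptide tracer; top concentration of the series differs between compounds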
# Settings: CIB1-GST / FITC-alphaIIb peptide fluorescence polarization; series mostly up to 114 µM; activity change, negative = inhibition: at the top concentration
# Text: Assay Provider: Ulhas P. Naik, PhD Sidney Kimmel Medical College Thomas Jefferson University, Philadelphia, PA Primary function of platelets is to maintain hemostasis. At the site of vascular injury, platelets adhere to adhesive proteins such as collagen and von Willebrand factor. Adherent platelets are activated and generate soluble platelet agonists such as thrombin, ADP and thromboxane A2. Following exposure of circulating platelets to these agonists, results in platelet shape change, granule secretion and activation of platelet integrin alphaIIb-beta3. Ligand binding to activated integrin alphaIIb-beta3 triggers outside-in signaling, leading to platelet aggregation, stabilization of platelet plug, and clot retraction. Upon atherosclerotic plaque rupture also causes platelet plug formation, which underlies a number of cardiovascular diseases such as myocardial infraction and stroke. A number of anti-platelet drugs such as aspirin, clopidogrel, prasugrel, vorapaxar, and eptifibatide are currently available to prevent the thrombotic complications. However, these anti-platelet agents have several limitations including inherent variability in individual responses, developing resistance, and serious bleeding side effects. For these reasons they are not suitable for long-term protection. Based on the experiences with current anti-platelet drugs, it appears that the most useful therapeutic approach is to intersect the secondary responses such as integrin outside-in signaling or recruitment of platelets by TxA2 and secreted ADP. Compounds, which can largely preserve the primary hemostatic function of platelets but inhibit secondary response will be most desired therapeutic agents for treatment of cardiovascular disease. CIB1 is a calcium integrin binding protein, which specifically interact with the alphaIIb subunit of integrin alphaIIb-beta3. Binding of CIB1 to alphaIIb regulates the outside-in signaling in platelets, which is needed for thrombus stabilization and thrombus growth. […] Therefore, we propose that discovery of a small molecule that can prevent the association of CIB1 and alphaIIb-beta3 will be a potential anti-platelet agent that can block the thrombus formation without undue effect on hemostasis. Reference: [1] Naik MU, Nigam A, Manrai P, et al. CIB1 deficiency results in impaired thrombosis: the potential role of CIB1 in outside-in signaling through integrin alpha IIb beta 3. J Thromb Haemost.
# PROTOCOL TABLES SEQUENCE No. (1, 2, 3, etc.); […] (e.g., Cells, Incubation, Reagent, etc.); VALUE and DESCRIPTION. 1; Reagent; 3 uL; Protein or buffer (4/3x) 2; Compound; 46 nL; Control inhibitor / compound library 3; Time; 15 min; Room temperature incubation 4; Reagent; 1 uL; Fluorescent labeled peptide (4x) 5; Time; 1000 rpm; Centrifuge 6; Time; 15 min; Room temperature incubation 7; Detection; Ex 480/ Em 540; ViewLux Fluorescence Read NOTES (numbers refer to sequence above) 1; Protein Mixture: C1B1-GST (final concentrations of 1 uM). […] 3; Room temperature incubation. 4; Fluorescent Labeled Peptide: FITC-aIIb (final concentration of 100 nM). Sequence of alphaIIb peptide: Acetyl-[…]-FITC (purity is 95.83%). 5; Centrifuge 1000 rpm (164 g) for 15 seconds. 6; Room temperature incubation. 7; ViewLux Fluorescent Polization Read: excitation = 480(20) / emission = 540(25) S and P; FITC Dichroic mirror.
# On the % scale 0 is the no-effect control and ±100 the full control effect.
# Calcium and integrin-binding protein 1 (Homo sapiens), sequence (Q99828 whole entry, looked up): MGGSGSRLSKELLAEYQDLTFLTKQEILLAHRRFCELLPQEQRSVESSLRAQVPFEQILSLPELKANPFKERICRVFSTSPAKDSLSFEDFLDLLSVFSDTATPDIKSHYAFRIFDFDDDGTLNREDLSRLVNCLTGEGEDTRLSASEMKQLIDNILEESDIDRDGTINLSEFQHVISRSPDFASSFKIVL
row,Compound,"activity change, negative = inhibition"
1,C[C@]12CCC(=O)C=C1CC[C@@H]1[C@@H]2[C@@H](O)C[C@@]2(C)[C@H]1CC[C@]2(O)C(=O)COC(=O)CCC(=O)O,3.87%
2,CCCCCCCCCCCCCCCCCCNC(=O)OC1CCN(C(=O)OC[C@H](COC(=O)N(Cc2cccc[n+]2CC)C(=O)c2ccccc2OC)OC)CC1,-2.21%
3,O=C1OC2(c3ccccc31)c1cc(I)c(O)c(I)c1Oc1c2cc(I)c(O)c1I,7.59%
4,CCCCCCCCCCCCCCCCCCN(C)C,5.69%
5,CCC1=C[C@@H]2CN(C1)Cc1c([nH]c3ccccc13)[C@@](C(=O)OC)(c1cc3c(cc1OC)N(C)[C@H]1[C@@](O)(C(=O)OC)[C@H](OC(C)=O)[C@]4(CC)C=CCN5CC[C@]31[C@@H]54)C2,1.81%
6,COc1ccccc1OCC1CNC(=O)O1 (stereo not given),0.0354%
7,CCC1(c2cnc[nH]2)Cc2ccccc2C1,-2.62%
8,O=c1[nH]c2ccccc2c(=O)n1CCCl,0.887%
9,O=C(Oc1ccccc1)c1cccc(C(=O)Oc2ccccc2)c1,-5.04% [at 228 µM]
10,CC(C)C(=O)OCc1cccc(OC(=O)[C@@H]2N3C(=O)[C@@H](NC(=O)Cc4ccccc4)[C@H]3SC2(C)C)c1,1.86%
11,N=C(N)c1ccc(OCCCOc2ccc(C(=N)N)cc2)cc1,3.62%
12,O=P(O)(O)OCC(O)CO (stereo not given),6.87%
13,CCCCC(O)/C=C(C)/C=C/C=C/C(=O)N1CCCC1=O (stereo not given),-11.2%
14,CC(C)=CCC/C(C)=C/CC/C(C)=C/CCC(=O)OC/C=C(\C)CCC=C(C)C,5.8%
15,COC(=O)C1=CO[C@@H](O)[C@@H]2C(CO)=CC[C@H]12,-1.04%
16,CC(C(O)c1ccccc1)N(C)CCOC(c1ccccc1)c1ccccc1 (stereo not given),-0.772%
17,C=CCNc1nc(NCC=C)nc(N2CCN(C(c3ccc(F)cc3)c3ccc(F)cc3)CC2)n1,7.28%
18,Cc1ccc(C(=O)Oc2ccc(C(O)CNC(C)(C)C)cc2OC(=O)c2ccc(C)cc2)cc1 (stereo not given),-10.4%
19,CCCCCC1Nc2cc(C(F)(F)F)c(S(N)(=O)=O)cc2S(=O)(=O)N1 (stereo not given),-1.26%
20,Cc1cnc(NS(=O)(=O)c2ccc(N)cc2)nc1,3.14%

row,Compound,"activity change, negative = inhibition"
1,C[C@H]1C[C@H](O)c2ccsc2S1(=O)=O,-2.58%
2,Cn1cc(S(C)=O)c(=O)c2ccc(F)cc21 (stereo not given),3.11%
3,Cc1oc(=O)oc1COC(=O)[C@@H]1N2C(=O)[C@@H](NC(=O)[C@H](N)c3ccccc3)[C@H]2SC1(C)C,-1.18%
4,CCCCC(CC)CNC(=O)CC(C)OC(=O)CCC(=O)O (stereo not given),4.91%
5,CC(=O)N[C@@H](CO)C(=O)N[C@@H](CC(=O)O)C(=O)N[C@@H](CCCCN)C(=O)N1CCC[C@H]1C(=O)O (Ac-SDKP-OH),-4.58%
6,CCOCCn1c(C2CCN(CCc3ccc(C(C)(C)C(=O)O)cc3)CC2)nc2ccccc21,8.16%
7,Cc1cccc(N(C)C(=S)Oc2ccc3c(c2)CCC3)c1,2.83%
8,CN1C(CSCC(F)(F)F)Nc2cc(Cl)c(S(N)(=O)=O)cc2S1(=O)=O (stereo not given),-1.76%
9,C/C(=C1\CCOC(=O)S1)N(C=O)Cc1cnc(C)nc1N,-6.32%
10,CN(C)CCCOC1(Cc2ccccc2)CCCCCC1,1.38%
11,O=C1CC2(CCCC2)CC(=O)N1,-3.88%
12,CC(C(=O)O)c1ccc(/C=C2\CCCCC2=O)cc1 (stereo not given),-1.04%
13,CC(Oc1c(Cl)cccc1Cl)C1=NCCN1 (stereo not given),3.65%
14,CCN(CC)CC(=O)OCC(=O)[C@@]1(O)CC[C@H]2[C@@H]3CCC4=CC(=O)CC[C@]4(C)[C@H]3[C@@H](O)C[C@@]21C,0.832%
15,CC(C)=CCNc1ncnc2c1ncn2[C@@H]1O[C@H](CO)[C@@H](O)[C@H]1O,0.51%
16,O=C(O)Cn1c(=O)n(Cc2ccc(Br)cc2F)c(=O)c2ccc(Cl)cc21,-2.48%
17,N#Cc1cc(NC(=O)C(=O)O)c(Cl)c(NC(=O)C(=O)O)c1,-5.9%
18,OC[C@]1(O)OC[C@@H](O)[C@H](O)[C@@H]1O,-4.16%
19,CC[C@@]1(O)C(=O)OCc2c1cc1n(c2=O)Cc2c-1nc1ccccc1c2/C=N/OC(C)(C)C,4.01%
20,Oc1ccc(CCNCCCCCCNCCc2ccccc2)cc1O,-4.95%

# From PubChem BioAssay (NCATS)
